Data on 88 compounds can be found in PubChem BioAssay AID504847 (National Center for Advancing Translational Sciences (NCATS), 2011).

SMILES strings stand for the structures. Where “and” joins values, the source holds several entries; their conditions need not be identical. Identical values can stand only once. The campaign covered roughly 400,000 compounds. About 3,700 (0.93%) were called active. Not shown: some 3% with an inconclusive outcome. Calls come from the whole dose curve; as a rule, active = well fitted inhibition curve with a large enough effect; inconclusive = small, poorly fitted or top-dose-only effect, or another doubt; inactive = no such curve, though single readings can be large or run the other way. The list comes from a sample in which actives are over-represented; it also holds similar structures and randomly drawn compounds. More than one record can exist for a structure, and the calls need not agree.
% is set by controls: 0 for no effect and ±100 for the full control effect; potency is the fitted concentration of half-maximal effect.

Chain of Vitamin D3 receptor (Homo sapiens) (P11473 whole entry, looked up): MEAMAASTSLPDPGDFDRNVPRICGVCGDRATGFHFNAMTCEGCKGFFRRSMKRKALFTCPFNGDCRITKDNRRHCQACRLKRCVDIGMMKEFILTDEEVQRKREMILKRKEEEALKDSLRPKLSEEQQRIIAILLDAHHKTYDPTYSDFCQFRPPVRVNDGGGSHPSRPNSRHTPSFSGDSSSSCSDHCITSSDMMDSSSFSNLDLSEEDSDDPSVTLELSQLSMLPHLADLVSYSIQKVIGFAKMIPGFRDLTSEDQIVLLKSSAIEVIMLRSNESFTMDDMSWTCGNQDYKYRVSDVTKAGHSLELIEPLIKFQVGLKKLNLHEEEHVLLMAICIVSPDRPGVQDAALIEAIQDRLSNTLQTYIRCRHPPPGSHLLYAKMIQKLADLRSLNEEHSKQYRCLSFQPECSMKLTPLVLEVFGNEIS

This assay concerns the target Vitamin D3 receptor (Homo sapiens) (UniProt P11473). Description: Inhibitors of the vitamin D receptor (VDR): qHTS. As to conditions: VDR-SRC2-3 peptide fluorescence polarization, 2 h; max response, negative = inhibition: hits give low values. The method, boiled down:
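Compounds are added to VDR with labelled SRC2-3 coactivator peptide and held 2 h at room temperature. Inhibition of the VDR–peptide interaction is then read as a change in fluorescence polarization.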
For the compound `COc1cc(CNCCSc2nnnn2C)ccc1OCc1ccc(Cl)cc1Cl`, the max response, negative = inhibition is 1.83% (inactive).

Take `CCC(CO)Oc1cc(NC(=O)c2ccc(Cl)cc2)c2ncn(C(C)C)c2c1` (centres undefined): the max response, negative = inhibition was -27.1% (inactive).

As to `CCOC(=O)c1c(NC(=O)c2ccc(S(=O)(=O)N3CCCC(C)C3)cc2)sc2c1CCN(C(C)C)C2` (centres undefined), the max response, negative = inhibition was 21.6% (inactive).

Regarding `Cc1cccc(N2CCN(C(=O)Cn3ncc4c5ccccc5n(C)c4c3=O)CC2C)c1` (centres undefined), the max response, negative = inhibition is 4.17% (inactive).

Consider `COc1cc(/C=C2/C(=O)NN(c3ccc(F)cc3)C2=O)cc([N+](=O)[O-])c1O`, for which the max response, negative = inhibition was -24.2% (inactive).

For the compound `Cc1ccc(-c2cnc(NCc3ccc(C(C)C)cc3)n2C)cc1`, the max response, negative = inhibition was -12.2% (inactive).

As for `COc1ccc(CS(=O)/C(Cl)=C(/Cl)C(=O)Nc2ccc(OC)nc2)cc1` (centres undefined), the Potency is 20 µM (active).

On to `CCOC(=O)c1c(C)[nH]c(CCC(=O)Nc2ccc(OC)c(OC)c2)c1C`, for which the max response, negative = inhibition is -6.79% (inactive).

With `CCc1cc2c(cc3c(=O)n(CC(=O)NCc4cccc(Cl)c4)nc(CC)n32)s1`, the max response, negative = inhibition is -17.2% (inactive).

Consider `CCC(=O)N1CCc2cc(S(=O)(=O)NC(C(=O)NCCc3ccc(C)cc3)C(C)C)ccc21` (centres undefined), for which the max response, negative = inhibition is -2.72% (inactive).

Regarding `Oc1cc(O)c2c(c1)OC(c1ccc(O)c(O)c1)C(O)C2` (centres undefined), the Potency was 35.5 µM (active) and the max response, negative = inhibition was -19.6% (inactive).

`CCCS(=O)(=O)N1CCC(CCOc2ccccc2)(C(=O)OCC)CC1`: the max response, negative = inhibition was -9.73% (inactive).

With `Oc1c(C=Nc2cccc3nsnc23)ccc2ccccc12`, the Potency is 79.4 µM (active).

As for `COc1cc(NC(=O)CSc2nc3nc(C)c(Cc4ccc(C)cc4)c(C)n3n2)cc(OC)c1OC`, the max response, negative = inhibition was 12.5% (inactive).

As to `O=C(c1cccc(Cl)c1)N1CCN(CCc2ccncc2)CC1`, the max response, negative = inhibition was 9.31% (inactive).

As to `CCc1ccccc1OCCSc1nc(-c2cccs2)nc2cc(=O)[nH]n12`, the max response, negative = inhibition was -2.15% (inactive).

For the compound `Cc1ccc(C(=O)Nc2nc(-c3ccccc3)ns2)cc1`, the max response, negative = inhibition was 2.63% (inactive).

Turning to `C/C(Nc1ccc2oc(=O)ccc2c1)=C1/C(=O)CC2[C@@H]1C2(C)C` (some centres undefined), the max response, negative = inhibition was -29.7% (inactive).

In the case of `O=C(O)C(c1ccccc1)N1C(=O)/C(=C\c2ccc(-c3cccc(Cl)c3)o2)SC1=S` (centres undefined), the Potency was 79.4 µM (active).

Turning to `Clc1cccc(-n2ncc3c(NCCc4ccccc4)ncnc32)c1`, the max response, negative = inhibition is 2.94% (inactive).

As to `CCCN(CCC)CCCNC(=O)Cn1ncc2c3ccccc3n(Cc3ccccc3)c2c1=O`, the max response, negative = inhibition is 11.1% (inactive).

For the compound `O=C(O)c1ccc(CSc2nc3cccnc3n2Cc2cccc(F)c2)cc1`, the max response, negative = inhibition is 9.37% (inactive).

As for `COc1cccc(-c2nc(Nc3ccncc3)c3ccccc3n2)c1`, the max response, negative = inhibition is 16.5% (inactive).

With `COc1cc(OC)c2c(c1Cl)OC1(C2=O)C(O)=CC(=O)CC1C` (centres undefined), the max response, negative = inhibition was 1.06% (inactive).

For the compound `CC(=O)Nc1ccc(S(=O)(=O)N2N=NC3C2C2CC4C3(CN(C(=O)OC(C)(C)C)S4(=O)=O)O2)cc1` (centres undefined), the max response, negative = inhibition is -28.4% (inactive).

Turning to `Cc1cccc(C)c1Nc1c(-c2ccccc2O)nc2ncccn12`, the max response, negative = inhibition is 11.5% (inactive) and -13.4% (inactive).

`CCN(CCCNC(=O)c1cc2cc3cc(OC)ccc3nc2s1)c1ccccc1`: the max response, negative = inhibition is -7.19% (inactive).

In the case of `COc1ccc(CCC(=O)c2c(O)cc(OC3OC(CO)C(O)C(O)C3O[C@@H]3OC(C)C(O)C(O)C3O)cc2O)cc1O` (some centres undefined), the max response, negative = inhibition was -4.57% (inactive).

As for `CCOc1ccc(C(=O)CCN2CCOCC2)cc1`, the Potency was 50.1 µM (active).

For the compound `COc1ccc(Cn2c(=O)n(-c3ccccc3C)c(=O)c3c4c(sc32)CN(C(C)=O)CC4)cc1`, the max response, negative = inhibition was 7.19% (inactive).

Consider `Cc1cccc(OP(=O)(Nc2c(C)n(C)n(-c3ccccc3)c2=O)Oc2cccc(C)c2)c1`, for which the max response, negative = inhibition is 10.3% (inactive).

`CCOc1cccc(CC(=O)N2CCc3c([nH]c4ccccc34)C2c2ccc(OC)cc2)c1OCC` (centres undefined): the max response, negative = inhibition was 11.9% (inactive).

On to `O=C(O)CCCN1C(=O)c2ccccc2Sc2ncccc21`, for which the max response, negative = inhibition is 23.5% (inactive).

With `COc1ccc(NC(=O)C(=O)NCc2ccco2)cc1`, the max response, negative = inhibition was -7.31% (inactive).

As to `COc1ccc(Cn2ccn(Cc3cccc(OC)c3)c(=O)c2=O)cc1`, the max response, negative = inhibition was 6.97% (inactive).

With `CCOC(=O)c1c(C)[nH]c(CCC(=O)NCCCN2CCN(c3cc(C)ccc3C)CC2)c1C`, the max response, negative = inhibition is 1.52% (inactive).

On to `Cc1ccc2nc(/C(C#N)=C/c3ccc(-c4ccc(C(=O)OC(C)C)cc4)o3)[nH]c2c1`, for which the max response, negative = inhibition is -0.457% (inactive).

As for `CCOc1cccc(CC(=O)N2CCc3c([nH]c4ccccc34)C2c2ccc(F)cc2)c1OCC` (centres undefined), the max response, negative = inhibition was 6.55% (inactive).

As to `CCn1c(SCC(=O)Nc2sc(C)c(C)c2C#N)nnc1C1CC1`, the max response, negative = inhibition was 1.75% (inactive).

On to `COc1cccc2c1cc1c(=O)n(CC(=O)N3CCN(c4cccc(Cl)c4)CC3)nc(C)n12`, for which the max response, negative = inhibition was -15.1% (inactive).

With `CCOC(=O)Cc1csc(NC(=O)CSc2nc(C)cc(=O)[nH]2)n1`, the Potency was 44.7 µM (active).

Consider `CSc1ccccc1C(=O)Nc1cccc(C(C)=O)c1`, for which the Potency is 39.8 µM (active).

With `COc1ccc(CC(=O)Nc2ccc(-c3nc4ccccc4s3)c(C)c2)cc1`, the max response, negative = inhibition is -0.795% (inactive).

With `CCOC(=O)c1c(NC(=O)CSc2nnc(CNc3ccc(C)cc3C)o2)sc(C)c1C`, the max response, negative = inhibition is -11.8% (inactive).

Consider `O=C(CN1CCOCC1)N/N=C/c1ccc(-c2ccc(Br)cc2)o1`, for which the max response, negative = inhibition was 13.8% (inactive).

Consider `Cc1ccc(S(=O)(=O)N2CCN(C(=O)N3CCOCC3)CC2)c(C)c1`, for which the max response, negative = inhibition was -13.6% (inactive).

Regarding `CN(C)C(=O)N=NC(=O)N(C)C`, the Potency is 20 µM (active).

`COc1ccc(S(=O)(=O)Nc2cccc3cccnc23)c(N)c1`: the max response, negative = inhibition is -18.8% (inactive).

Turning to `O=c1ccc2c(-c3ccccc3S(=O)(=O)O)c3ccc(O)c(O)c3oc-2c1O`, the Potency was 35.5 µM (active).

Consider `CCc1ccc(OCCCn2c(CCCNC(=O)C3CCCCC3)nc3ccccc32)cc1`, for which the max response, negative = inhibition was -1.15% (inactive).

In the case of `COC(=O)c1sc(=S)n(-c2ccccc2)c1N`, the Potency was 79.4 µM (active).

For the compound `CC(=O)c1ccccc1NC(=O)C1CC(=O)N(c2ccc3c(c2)OCCO3)C1` (centres undefined), the max response, negative = inhibition is 0.279% (inactive).

For `CO[C@@]12[C@@H](COC(N)=O)C3=C(C(=O)C(C)=C(N)C3=O)N1C[C@@H]1N[C@@H]12`, the max response, negative = inhibition is 1.74% (inactive).

Regarding `CC1(C)Cc2ccccc2-c2[nH]c(=S)[nH]c(=O)c21`, the max response, negative = inhibition was -2% (inactive).

As for `CCN(CC)CCNC(=O)Cn1ncc2c3ccccc3n(Cc3ccccc3C)c2c1=O`, the max response, negative = inhibition is 13.4% (inactive).

For `CCOc1ccc(CNC(=O)c2cc(=O)[nH]c3ccc(S(=O)(=O)N4CCCCC4)cc23)cc1`, the max response, negative = inhibition was 6.6% (inactive).

In the case of `Cc1cccc(C)c1NC(=O)NC1=CCCN1C`, the max response, negative = inhibition was 8.2% (inactive).

As for `CCC(C(=O)Nc1ccc(C(C)C)cc1)c1ccccc1` (centres undefined), the max response, negative = inhibition was -16.3% (inactive).

Turning to `Cc1cccc(CSc2nc3ccncc3n2CC(=O)N(C)C2CCCCC2)c1`, the max response, negative = inhibition is -0.866% (inactive).

In the case of `CC(Sc1nnc2c(n1)C1CCC2(C)C1(C)C)C(=O)Nc1ccccc1` (centres undefined), the max response, negative = inhibition is -21.5% (inactive).

In the case of `Nc1ncc(S(=O)(=O)Nc2ccc(OC(F)(F)F)cc2)cn1`, the max response, negative = inhibition was 5.75% (inactive).

Regarding `Cc1cc(C)c(NC(=O)c2cc3sc(Cl)cc3n2C)c(C)c1`, the max response, negative = inhibition was -11% (inactive).

As to `COc1ccc(NC(=O)c2sc3nc[nH]c(=O)c3c2C)cc1`, the max response, negative = inhibition is 6.76% (inactive).

For `Cc1nn(-c2ccc(N3CCCCC3)nn2)c(C)c1CCC(=O)NCc1ccc(F)cc1`, the max response, negative = inhibition was 11.6% (inactive).

In the case of `O=C(c1cc(-c2ccc(O)cc2)on1)N1CCOCC1`, the max response, negative = inhibition is 4.52% (inactive).

Take `FC(F)(F)c1ccccc1-c1nc(-n2ccnc2)c2ccccc2n1`: the Potency is 50.1 µM (active).

As to `CCC(Sc1nnc(-c2ccc(OC)cc2)c(-c2ccc(OC)cc2)n1)C(=O)NC1CCCCC1` (centres undefined), the max response, negative = inhibition is 11.6% (inactive).

Take `Cc1ccc(Cl)cc1N1CCN(C(=O)c2cn(C)c3ccc(S(=O)(=O)N(C)C4CCCCC4)cc3c2=O)CC1`: the max response, negative = inhibition was -5.35% (inactive).

Consider `O=C(NCCCc1ccccc1)c1ccc2c(c1)sc1nc(-c3ccc(F)cc3)cn12`, for which the max response, negative = inhibition was 9.26% (inactive).

Regarding `Cc1ccc(-c2nc3cccc(C)n3c2Nc2ccc3c(c2)OCCO3)cc1`, the max response, negative = inhibition is -25.9% (inactive).

Take `CCCCCCCC1=Cc2ccc(F)cc2C(C(C(=O)OC)C(=O)OC)N1C(=O)OC` (centres undefined): the max response, negative = inhibition is 2.51% (inactive).

Consider `Cc1cc(C)cc(NS(=O)(=O)c2cc3c(cc2C)NC(=O)CO3)c1`, for which the max response, negative = inhibition was -6.49% (inactive).

With `CC1=C(c2ccc(C)c(C)c2)S(=O)(=O)NC1=NCc1ccccc1Cl`, the max response, negative = inhibition is 4.51% (inactive).

Take `COc1ccc(CNC(=O)CSc2nc3ccccc3nc2Cc2ccccc2)cc1`: the max response, negative = inhibition is -10.7% (inactive).

With `CCOC(=O)c1ccccc1N1C(=O)C2Sc3[nH]c(=O)sc3C(/C=C/c3ccccc3)C2C1=O` (centres undefined), the max response, negative = inhibition was -26.2% (inactive).

`FC(F)(F)C1CCCN(c2nsc3ccccc23)C1` (centres undefined): the Potency is 20 µM (active).

In the case of `CCOC(=O)C1CCCN(C(=O)CN(c2ccc(OC)cc2)S(=O)(=O)c2c(C)noc2C)C1` (centres undefined), the max response, negative = inhibition is -22.5% (inactive).

As for `Cc1ccc(Cn2c(=O)n(CCCC(=O)NCc3ccccc3Cl)c(=O)c3ccccc32)cc1`, the Potency is 89.1 µM (active).

Regarding `O=C(c1cccnc1)N(c1cc2sc(=O)oc2c2ccccc12)S(=O)(=O)c1ccccc1`, the Potency is 25.1 µM (active).

For the compound `O=C1C(Cl)=C(Oc2ccccc2)C(=O)c2ccccc21`, the Potency is 7.08 µM (active).

In the case of `Cc1cccc(N2C(=O)c3ccc(C(=O)Nc4cccc(C(=O)O)c4)cc3C2=O)c1`, the max response, negative = inhibition is 13.1% (inactive).

Turning to `c1ccc(-c2cc3c(NCC4COc5ccccc5O4)ncnc3s2)cc1` (centres undefined), the max response, negative = inhibition is 3.5% (inactive).

On to `CCCC(=O)Nc1ccc(NC(=O)c2sc3ccccc3c2Cl)cc1`, for which the max response, negative = inhibition is 1.71% (inactive).

Consider `O=c1cc(O)c(-c2cccc(C(F)(F)F)c2)c(Cl)[nH]1`, for which the max response, negative = inhibition is 13.8% (inactive).

Take `COCCOC(=O)c1sc(=S)n(CCOC)c1N`: the max response, negative = inhibition was -9.87% (inactive).

On to `CCN(CC)C(=O)CSc1nc2cc3c(cc2c(=O)n1CCCC(=O)NCc1ccc2c(c1)OCO2)OCO3`, for which the max response, negative = inhibition is 4.85% (inactive).

On to `COc1cc(OC)c(NC(=O)Cc2ccc(-n3c(C)nc4cccnc43)cc2)cc1Cl`, for which the max response, negative = inhibition is 1.5% (inactive).

Regarding `CCN(CC)c1ccc(NC(=O)Cn2nc3c(cc2=O)CCCC3)c(C)c1`, the max response, negative = inhibition is 2.95% (inactive).
